This passage reports Potency results from PubChem BioAssay (NCATS).

For assay [1], the target named is Phospholipid hydroperoxide glutathione peroxidase GPX4 (Homo sapiens) (UniProt P36969). Put plainly: Primary qHTS Assay for Inhibitors of Recombinant Selenoprotein Glutathione Peroxidase 4 (GPX4) (AID 1845192). Further: nearly all actives have a fitted effect of over 65% in size. Further: potency means the concentration at half of the fitted maximal effect. The method in brief: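 Steps: GPX4 plus compound, 30 min RT; add GR/GSH/NADPH master mix; start with cumene hydroperoxide; read 340/450 nm fluorescence at 0 and 15 min. Finals were 200 nM GPX4, 1 mM GSH, 0.5 mM CHP, 0.5 mM NADPH, 100 nM GR.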
(In general: qHTS replaces the single test concentration by a dilution series.)

Assay [2] addresses Luciferin 4-monooxygenase (Photinus pyralis) (UniProt P08659). Description: Primary firefly luciferase (FLuc) qHTS assay for identification of artifact compounds. (AID 1845220). Further: nearly all actives have a fitted effect of over 60% in size. Further: potency means the concentration at half of the fitted maximal effect. The method in brief:
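D-luciferin and ATP (10 uM each, final) in Tris acetate buffer pH 7.6 were incubated with compounds for 15 min at room temperature. The reaction was started with 10 nM Photinus pyralis luciferase and luminescence read after 5 min. Percent inhibition was fitted to a 4-parameter Hill equation.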

Assay [3] concerns Nanoluciferase (engineered Oplophorus gracilirostris luciferase). Description: Primary Nanoluciferase (NLuc) qHTS assay for identification of artifact compounds. (AID 1845222). Further: series mostly up to about 54 µM. The essentials: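 Diluted conditioned medium from NLuc-expressing S16 cells treated with compounds for 15 min at room temperature, then Nano-Glo substrate added; luminescence read after 5 min. Percent inhibition versus no-enzyme and DMSO controls fitted to 4-parameter Hill equation.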

The nature of assay [4]: Primary fluorescence-based thiol-reactive (MSTI) qHTS assay for identification of artifact compounds. (AID 1845221). Further: nearly all actives have a fitted effect of over 65% in size. Further: potency means the concentration at half of the fitted maximal effect. The method in brief:
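qHTS titration of compound; 4 uM MSTI, PBS pH 7.4, 2% DMSO; 1 h RT, dark; fluorescence 525/598 nm; normalized to Acetyl-MSTI and MSTI; 4-parameter Hill fit.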

Results filed as inconclusive are left out. Calls of active or inactive are those of the source. The call rests on the fitted dose curve; in most records, active means well fitted curve in the direction sought with a large enough effect; inconclusive means small, poorly fitted or top-dose-only effect, or another doubt; inactive means no such curve, though single readings can be large; an effect the other way counts as inactive or inconclusive.

Chain of Phospholipid hydroperoxide glutathione peroxidase GPX4 (Homo sapiens) (P36969 whole entry, looked up): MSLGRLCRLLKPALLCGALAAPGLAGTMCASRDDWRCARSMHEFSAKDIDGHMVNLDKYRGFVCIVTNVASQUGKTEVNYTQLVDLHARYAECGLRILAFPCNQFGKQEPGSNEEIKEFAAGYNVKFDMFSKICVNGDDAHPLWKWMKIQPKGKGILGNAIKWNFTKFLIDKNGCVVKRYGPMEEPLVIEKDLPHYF

For `CCn1c(N)c(C(=O)NC)c(=O)c2ccc(C#CC(C)(O)COC)nc21` (stereo unspecified), the Potency result in assay [1], in assay [2] and in assay [3] was “inactive” each time.
As for `CCC[C@H](N[C@H]1CCc2cc(F)cc(F)c2C1)C(=O)Nc1cn(C(C)(C)CNCC(C)(C)C)cn1`, the Potency entry in assay [1], in assay [2], in assay [4] and in assay [3] was “inactive” throughout.
Turning to `COc1cc(N(C)CCN(C)C)c(N)cc1Nc1nccc(-c2cn(C)c3ccccc23)n1`, the Potency result in assay [1], in assay [2] and in assay [3] was “inactive” each time.
In the case of `CC(NC(=O)Cc1cc(F)cc(F)c1)C(=O)NC1C(=O)N(C)c2ccccc2-c2ccccc21` (stereo unspecified), the Potency result in assay [1], in assay [2], in assay [4] and in assay [3] was “inactive” in each case.
On to `C=CC(C)(C)C12CC3C(=O)N4C(CC5(C(C)(C)C=C)c6ccccc6NC45)C(=O)N3C1Nc1ccccc12` (stereo unspecified), for which the Potency entry in assay [1], in assay [2] and in assay [3] was “inactive” in each case.
Take `C=C(NC(=O)C(=C)NC(=O)c1csc(C2=NC3c4csc(n4)C4NC(=O)c5csc(n5)C(C(C)(O)C(C)O)NC(=O)C5CSC(=N5)/C(=C/C)NC(=O)C(C(C)O)NC(=O)c5csc(n5)C3(CC2)NC(=O)C(C)NC(=O)C(=C)NC(=O)C(C)NC(=O)C(C(C)CC)NC2C=Cc3c(C(C)O)cc(nc3C2O)C(=O)OC4C)n1)C(N)=O` (stereo unspecified): the Potency result in assay [1], in assay [2], in assay [4] and in assay [3] was “inactive” in each case.
With `Cc1csc(N(C(=O)CSc2ccc(-c3ccccc3)nn2)C2CC2)n1`, the Potency entry in assay [1], in assay [2], in assay [4] and in assay [3] was “inactive” each time.
For the compound `Cc1ccc(NC(=O)C(C)C)cc1C1CCN(Cc2ccc(Oc3ccc(F)c(F)c3)cc2)CC1`, the Potency result in assay [1], in assay [2] and in assay [3] was “inactive” each time.
As for `C=C1C(=O)O[C@@H]2C[C@]3(C)[C@@H](CCC(C)O)[C@@H]3C[C@H]12` (stereo partly specified), the Potency result in assay [1], in assay [2] and in assay [3] was “inactive” in each case.
`CN(CC1COCCO1)S(=O)(=O)Nc1ccc2ccc3ncc(-c4cnn(C)c4)cc3c(=O)c2c1` (stereo unspecified): the Potency entry in assay [1], in assay [2], in assay [4] and in assay [3] was “inactive” throughout.
In the case of `COc1ccnc(CS(=O)c2nc3cc(OC(F)F)ccc3[nH]2)c1OC` (stereo unspecified), the Potency in assay [4] is 21.2 µM (active).
Take `CN(C)S(=O)(=O)c1ccc(NC(=S)N2CCC(C(O)(c3ccccc3)c3ccccc3)CC2)cc1`: the Potency entry in assay [2], in assay [4] and in assay [3] was “inactive” in each case.
In the case of `CC(=O)Nc1nc(C)c(-c2nc(N3CCCC(O)C3)no2)s1` (stereo unspecified), the Potency entry in assay [2], in assay [4] and in assay [3] was “inactive” throughout.
For the compound `CCOc1cc(C(C)(C)C)ccc1C1=NC(C)(c2ccc(Cl)cc2)C(C)(c2ccc(Cl)cc2)N1C(=O)N1CCN(CCCS(C)(=O)=O)CC1` (stereo unspecified), the Potency entry in assay [1], in assay [4] and in assay [3] was “inactive” throughout.
As to `CN1CCC(NC(=O)c2cc(-c3c(O)cc(O)cc3Oc3ccc([N+](=O)[O-])cc3)on2)CC1`, the Potency result in assay [2] and in assay [3] was “inactive” each time.
For `Nc1nc2c(c(N3CC[C@@H](N)C3)n1)CCCc1ccccc1-2`, the Potency entry in assay [2], in assay [4] and in assay [3] was “inactive” throughout.
In the case of `Cn1cc(-c2cnn3c(N)c(Br)c(C4CCCNC4)nc23)cn1` (stereo unspecified), the Potency result in assay [1], in assay [2] and in assay [3] was “inactive” each time.
As to `NC(=O)c1cccc2[nH]c(-c3ccc(C4CCCN4)cc3F)nc12` (stereo unspecified), the Potency result in assay [4] and in assay [3] was “inactive” throughout.
Take `C=C1C(OC2OC(CO)C(O)C(O)C2O)CC2C(C)(C)C(O)CCC2(C)C1CC/C(C)=C\COC(=O)CC(=O)O` (stereo unspecified): the Potency result in assay [1], in assay [4] and in assay [3] was “inactive” throughout.
In the case of `Cc1cc2occ(CN(C)CCN(C)Cc3cn(-c4cccc(C(F)(F)F)c4)c4ccccc34)c(=O)c2cc1C`, the Potency entry in assay [1], in assay [2] and in assay [3] was “inactive” in each case.
`COCc1c(Cl)ccc2c1CC[C@H]2c1ncc[nH]1`: the Potency result in assay [1], in assay [2] and in assay [3] was “inactive” each time.
Take `COC(=O)c1ccc2c(c1)[nH]c1ncnc(NCCCN3CCCCC3)c12`: the Potency entry in assay [2], in assay [4] and in assay [3] was “inactive” each time.
For `Cc1cc(-c2nc3cc(F)ccc3s2)ccc1NC(=O)[C@@H](N)CCCCN`, the Potency in assay [2] is 1.9 µM (active). Besides, the Potency result in assay [4] and in assay [3] was “inactive” throughout.
Turning to `CC(C)=CCc1cc2c(cc1O)OC[C@H]1c3ccc(O)cc3O[C@@H]21`, the Potency result in assay [1] and in assay [3] was “inactive” throughout.
For `NS(=O)(=O)c1ccc(N2N=C(c3ccccc3)CC2c2ccccc2)cc1` (stereo unspecified), in assay [1], the Potency was 16.1 µM (active). Besides, the Potency entry in assay [4] and in assay [3] was “inactive” throughout.
In the case of `C=CC(=O)N1CCCC(n2nc(-c3ccc(Oc4ccccc4)cc3)c3c(N)ncnc32)C1` (stereo unspecified), the Potency result in assay [1], in assay [2] and in assay [3] was “inactive” throughout.
`COc1cc2nc(N3CCN(C(=O)COc4c(OC)cccc4C(C)C)CC3)nc(N)c2cc1OC`: the Potency entry in assay [2] and in assay [3] was “inactive” each time.
With `CN(C)N(C)C(=O)[C@@]1(Cc2ccccc2)CCCN(C(=O)[C@@H](Cc2c[nH]c3ccccc23)NC(=O)C(C)(C)N)C1`, the Potency result in assay [1], in assay [2] and in assay [3] was “inactive” each time.
In the case of `COc1cc(C(=O)O)ccc1NC(=O)C1NC(CC(C)(C)C)C(C#N)(c2ccc(Cl)cc2F)C1c1cccc(Cl)c1F` (stereo unspecified), the Potency result in assay [1], in assay [4] and in assay [3] was “inactive” throughout.
